# Test results from ChEMBL document CHEMBL4513216, “Probing the Open Global Health Chemical Diversity Library for Multistage-Active Starting Points for Next-Generation Antimalarials” (ACS Infect Dis, 2020).
# Out of some 69,000 compounds screened, about 8,600 (12%) showed an effect of 50% or more. The sample holds strong results, similar compounds and a random draw of the others, so the mix is not that of the screen.
# System: Plasmodium berghei
# Experiment: Screen against P. berghei liver stage (PbLuc), transformed with Luciferase, at 10uM
# Format: functional, HepG2
# Conditions: tested at 10 uM
row,SMILES,INHIBITION
1,COc1ccc(CN(C)C(=O)CN2CC(n3cc(C)cn3)C2)cc1F,17.1%
2,CC/C=C(\C)CN1CCC(CNC(=O)c2c[nH]c(=O)c(Cl)c2)C1 (stereo unspecified),63.8%
3,Cc1ccc(C(=O)NCCS(=O)(=O)N2CCSCC2)o1,44.9%
4,CSCc1nc(CCNC(=O)c2cnn(C(C)C)c2)cs1,33.4%
5,CCc1ncncc1C(=O)N1CCCN(Cc2ccc(C#N)cc2)CC1,19.6%
6,COc1ccc(CN2CC(O)CN(C(=O)c3ccccc3)CC2=O)cc1 (stereo unspecified),23%
7,CN(C)c1ncc(CN2CCCC(Nc3ccc4c(c3)OCCO4)C2)s1 (stereo unspecified),-0.217%
8,CN1CC(=O)N(c2ccccc2)CC12CCN(S(C)(=O)=O)C2 (stereo unspecified),42.7%
9,CCn1cc(CN2CCCN(C(=O)c3ccc(C)o3)CC2)cn1,31.3%
10,COc1ncccc1CN1CCC2[C@H]1CCN2CCN(C)C (stereo partly specified),-20.1%
11,CN1CCN(CCc2ncnn2-c2ccc3c(c2)OCO3)CC1,89.9%
12,CCSc1nc2ccccc2c(=O)n1OCC(=O)OC,60.8%
13,CNC(=O)[C@@]12CCC3(CCN(C(=O)COC)CC3)[C@@H]1CN(S(C)(=O)=O)C2,-16.2%
14,Clc1ccc(N2CCC(OCC3CCCCO3)CC2)nc1 (stereo unspecified),34.5%
15,Cc1noc([C@@H]2CC[C@@H]3[C@@H](CCN3S(=O)(=O)c3cccnc3)O2)n1,-2.53%
16,O=C1CCC(=O)c2oc3ccc(Cl)cc3c2N1,34.2%
17,Cc1cc(NC2CCN(c3ccccc3)C2)n2ncnc2n1 (stereo unspecified),4.94%
18,Cn1c(CN2CCCCC2)cc(=O)c(O)c1CN1CCCCC1,74%
19,Cc1oncc1C(=O)N1CC[C@@H]2[C@@H]1CC(=O)N2Cc1cccnc1,8.66%
20,CC(C)NC(=O)[C@H]1C[C@@H]2[C@@H](C1)OCCN2CC1CC1,48.2%
21,Cn1cc(NC(=O)c2cccc(C(F)(F)F)c2)c(=O)n(C)c1=O,15%
22,O=C(c1ccco1)N1C[C@H]2CN(Cc3cccc(F)c3)C(=O)[C@H]2C1,1.94%

row,SMILES,INHIBITION
1,CC(=O)Nc1ccc(S(=O)(=O)N2CCOC(Cn3ccnc3)C2)cc1 (stereo unspecified),-36.4%
2,CCc1[nH]c2c(CNC(=O)C3CCS(=O)(=O)CC3)cc(C)cc2c1C,48.5%
3,OCc1csc(N2CCN(Cc3cccc(F)c3)CC2)n1,28.7%
4,Cc1ccc(NC2CCN(C(=O)COCC3CC3)CC2)nn1,56.6%
5,CC(C)CCC(C)NC(=O)c1ccc(OCC(N)=O)cc1 (stereo unspecified),-36.5%
6,CC(C)c1nnc(NC(=O)NCc2cccnc2NCCN(C)C)s1,25.7%
7,CC(=O)c1cccc(OCCCC(=O)N(C)CCc2ccncc2)c1,-8.19%
8,CC(C)NC(=O)N1C[C@@H](F)[C@@H](OCc2nc3ccccc3o2)C1,58.5%
9,CCn1nc2c(cc1=O)CN(Cc1nc(C)c3ccccc3n1)CC2,-3.72%
10,O=C(NCCCN1CCOCC1)Nc1cnc2cc(Cl)ccc2c1O,35.8%
11,CCn1c(C)nnc1SCCn1cc(-c2ncc[nH]2)nn1,7.1%
12,O=C1CCN(C(=O)NCc2cccc(Oc3ccccc3)c2)CCN1,3.63%
13,Cn1cncc1-c1nnc([C@H]2CCN(Cc3ccc(CO)o3)C2)o1,-18.2%
14,CCCC(=O)N1CCCCC1c1nccc(C)n1 (stereo unspecified),20.8%
15,Cc1ccc(S(=O)(=O)N2CC[C@@H]3C[C@H](NC(=O)c4n[nH]cc4Cl)[C@@H]32)cc1,6.521%
16,COCCC1COC2(CCN(C(=O)c3ccncc3)CC2)C1 (stereo unspecified),74.2%
17,CC1CN(c2ncnc3sccc23)CCN1c1nccs1 (stereo unspecified),60.2%
18,Cc1nc(-c2ccccc2)n(CC(=O)NC(C)C)n1,31.2%
19,Cc1ccc(NC(=O)C(C)n2ccc(C(F)(F)F)n2)nc1 (stereo unspecified),20.9%
20,CN1CCCN(C[C@@H]2CN(C(=O)CC3CCC3)C[C@@H]2CO)CC1,-6.91%
21,COCCCC(=O)Nc1cccnc1N1CCCCC1,35.1%
22,CC(C)(C)n1cc(C2=CCN(CCc3ccccn3)CC2)cn1,18.7%

row,SMILES,INHIBITION
1,COc1cccc(C(=O)NCC(c2cccn2C)N2CCCC2)c1OC (stereo unspecified),75.6%
2,CCS(=O)(=O)c1ccc(N2CCC(NC(=O)CC3CCCC3)CC2)cc1,60.1%
3,CNC(=O)NCc1nn(-c2ccccc2)c2c1CCC2,10.675%
4,Cc1cc(NC(=O)CN2CCn3c(C)nnc3C2)no1,45.1%
5,CC(C)[C@H](N)c1nnc(SCC(=O)Nc2ccc(Br)cc2)o1,25.3%
6,c1cc2nc(C3CCN(CC4CC4)CC3)nn2cc1N1CCCC1,8.47%
7,Cc1csc(CCCNC(C)CC(=O)Nc2ccc(F)cc2)n1 (stereo unspecified),40%
8,Cc1ccccc1CN1C[C@@H](C(=O)N2CCCCO2)C[C@H]2OCC[C@H]21,42.7%
9,CCn1c(C)nnc1CN(C)C1CCN(Cc2nnc(C3CC3)o2)C1 (stereo unspecified),36.1%
10,O=C(O)c1cnc(-c2cccc3c2CCNC3)c(Cl)c1,2.15%
11,Cc1nc(NCCc2noc(C3CCCO3)n2)c2sccc2n1 (stereo unspecified),82.2%
12,O=c1[nH]c(N2CCN(C3CC3)CC2)nc2c1cnn2-c1ccccc1,24.7%
13,Cc1nc2c(c(C)c1CC(=O)NCc1ccco1)c(=O)[nH]n2C,13.6%
14,CC(NC(N)=O)C(=O)NCc1ccc(Br)c(F)c1 (stereo unspecified),-31.1%
15,CN1CCN(c2ccc(NCc3ccc([S+](C)[O-])cc3)cn2)CC1 (stereo unspecified),47.4%
16,C[C@H](O)c1cnn(-c2ccccc2)c1,-13.1%
17,O=S(=O)(C1CC1)N1Cc2[nH]nc(COCC3CC3)c2C1,36.4%
18,CC(C)(C)c1cc(NC(=O)CN2CCc3cncnc3C2)on1,-9.76%
19,Cc1nn2cnnc2c(C)c1CCC(=O)Nc1nnc(C2CC2)s1,-31.1%
20,CCCNC(=O)Cn1cc(OC)c(=O)cc1CSc1nc(C)cc(C)n1,-3.83%
21,O=C(c1ccc2c(c1)OCO2)N1CCCC(n2ccnc2)C1 (stereo unspecified),-9.37%
22,CC(NC(=O)NCCn1ccnc1)c1ccc2c(c1)CCC(=O)N2 (stereo unspecified),-15.5%

row,SMILES,INHIBITION
1,Fc1cccc(N2CCCC3(CN(Cc4ccco4)CCO3)C2)c1 (stereo unspecified),80%
2,Cc1ccnc(NCc2cn3c(C)csc3n2)n1,-125%
3,COc1ccc(CN2CC[C@H](NC(C)=O)[C@@H](O)CC2)c(F)c1,38.2%
4,Cc1ncsc1C(=O)NC1CCN(CCC(=O)Nc2ccccc2)CC1,-5.07%
5,CC(C)CCn1[nH]c(CNc2ccc(F)cc2)nc1=O,15.1%
6,Cn1ccnc1-c1nc(N2CCCCC2)ncc1-c1ccccc1F,54.8%
7,CNC(=O)[C@@H]1COC[C@H]2CN(C(=O)c3ccc(C)c(C)c3)C[C@H]21,51.2%
8,CCC(CO)N(Cc1cccs1)C(=O)CSC (stereo unspecified),-36.3%
9,COc1ccnc(CN2CCCC(CCc3ccccc3)C2)c1OC (stereo unspecified),75.7%
10,CCCS(=O)(=O)N1CCC2(CC1)CN(CC1CCOC1)c1ccccc12 (stereo unspecified),87.4%
11,Cc1nc(CN2CCCn3cnc(COCC4CC4)c3C2)cs1,4.02%
12,O=C1CC(c2ccncc2)C2(CCN(C(=O)c3ccnnc3)CC2)N1 (stereo unspecified),41.6%
13,Cc1n[nH]c2nc(-c3ccccc3O)cc(C(=O)O)c12,7.09%
14,CCc1ccc(C(=O)NC[C@H]2CCCN2C(=O)c2ccc(CC)o2)o1,-3.68%
15,CCc1cc(C(=O)N2CCCn3nc(CCC(=O)O)cc3C2)cs1,22.8%
16,Nc1nc2c(c(NC(=O)Nc3cccc(Cl)c3)n1)CCCC2,88.8%
17,CC(=O)c1cc(CN2C[C@@H](N(C)C)[C@H](C(C)C)C2)cs1,13.7%
18,CN(Cc1ccccc1)C(=O)c1nc(S(C)(=O)=O)n2ccccc12,52%
19,CCC(NC(=O)c1ccoc1)c1ccccc1OCC(=O)N1CCCC1 (stereo unspecified),29.05%
20,Cc1ncsc1C(=O)NCCN1CCCCCC1=O,25.4%
21,Cc1ccc(CN2Cc3nnn(C)c3C(COCC(=O)N(C)C)C2)s1 (stereo unspecified),42.1%
22,CCN(CC)C(=O)CNC(=O)N1CCC(c2ccc(OC)cc2)C1 (stereo unspecified),21.7%

row,SMILES,INHIBITION
1,O=C(NC1CC1)c1ccnc(N2CCOC(c3ccc(Cl)cc3)C2)c1 (stereo unspecified),67.7%
2,CC1(NC(=O)CNC(=O)C(C)(C)C)CCc2ccccc2C1 (stereo unspecified),-2.43%
3,COC(=O)CC1CCCCN1CC(=O)Nc1ccc(F)cc1Cl (stereo unspecified),62.4%
4,c1cncc(OCC2CC3(CCN(CC4CC4)CC3)CO2)c1 (stereo unspecified),13.7%
5,Fc1ccc(C(CNc2ccncn2)N2CCCCC2)cc1 (stereo unspecified),5.03%
6,CN(C)C(=O)NCc1nnc2n1CCN(Cc1cccs1)C2,27.7%
7,CCN(C)S(=O)(=O)NCC1CCCN(Cc2ccccc2F)C1 (stereo unspecified),1.74%
8,Fc1ccccc1CC1CCN(Cc2nccs2)CC1,-131%
9,CC(C)CN(Cc1ccccn1)Cc1ccccc1C(=O)O,38.6%
10,Cc1ccc(-c2noc([C@@H]3C[C@H](NC(=O)NC(C)C)CN3C)n2)cc1,23%
11,O=C(C1CCCC1)N1CCO[C@H]2[C@H](OCC3CCOCC3)CC[C@@H]21,-26.5%
12,CCCNC(=O)CCNC(=O)N1CCC(=Cc2ccccc2)CC1,9%
13,CC(C)[C@@H]1CN(Cc2cnc(C3CCCCC3)nc2)C[C@H]1C(=O)O,13.5%
14,COc1ccc(CNC(=O)c2ccc(Br)cn2)cc1,49%
15,Cc1nn(C)c(C)c1C1CCCN1C(=O)Cc1cn2ccsc2n1 (stereo unspecified),21.1%
16,Cc1ccc(CC(=O)N2CCN(CC(O)c3ccccc3)CC2)cn1 (stereo unspecified),42.7%
17,COc1ccc(-c2noc(CN3CCN(c4cnccn4)CC3)n2)cc1,47%
18,CCN(CC)C(=O)C1CCCN(c2ncnc3oc(C)nc23)C1 (stereo unspecified),3.46%
